Test systems include HCT-15 colon; HT29 colon; SNB-75 CNS; SNB-19 CNS; U251 CNS; PC-3 prostate; SK-MEL-5 melanoma; UACC-62 melanoma; LOX IMVI melanoma; SK-MEL-28 melanoma.
Common to all, as to assay: NCI-60 one-dose screen, 48 h (100 = growth as untreated, 0 = no growth, -100 = all killed)
Conditions in all cases: 10 µM unless noted

Compounds without any hit were thinned out: in the full panel of roughly 83,000, 20% have a hit.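 For each line, cells grew in 96-well plates with the test compound present at a single concentration for 48 hours.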 Values without a mark were called inactive. Calls of active or inactive are those of the source. Rule for the calls: active = growth percent below 10; inactive = the rest.

The results in this text go back to PubChem BioAssay (NCI).

Turning to `COc1ccc(OCC(=O)OC(C)C)cc1`, the growth with HCT-15 colon was 98.4%; in the assay with HT29 colon, 101%; in the assay on SNB-75 CNS it was 85%; in the assay with SNB-19 CNS it was 99.2%; with U251 CNS it was 104%; in the assay with PC-3 prostate, 103%. Also, the growth was 96.4% with SK-MEL-5 melanoma, 96.6% in the assay on UACC-62 melanoma, 87.2% in the assay on LOX IMVI melanoma and 102% with SK-MEL-28 melanoma.
As to `C[C@]12CC[C@@H]3c4ccc(O)cc4CC[C@H]3[C@@H]1C[C@H](O)C2`, the growth was 44.4% with HCT-15 colon; 94.1% in the assay with HT29 colon; 84.2% in the assay with SNB-75 CNS; 66.2% in the assay with SNB-19 CNS; 63.3% in the assay with U251 CNS; 80% in the assay on PC-3 prostate. Moreover, the growth is 64.9% in the assay with SK-MEL-5 melanoma, 43.6% with UACC-62 melanoma, 63.4% with LOX IMVI melanoma and 84.3% with SK-MEL-28 melanoma.
Take `COc1ccc(C2CC(c3ccc(OC)cc3O)=NN2c2ccc(S(N)(=O)=O)cc2)cc1` (stereo not given): the growth is 33.6% in the assay on HCT-15 colon; 33.7% in the assay with HT29 colon; 58.2% in the assay on SNB-75 CNS; 59.5% in the assay on SNB-19 CNS; 40.9% in the assay on U251 CNS; 15.5% with PC-3 prostate. Besides, the growth is 49% in the assay with SK-MEL-5 melanoma, 38.1% with UACC-62 melanoma, 52.5% in the assay with LOX IMVI melanoma and 56.1% in the assay with SK-MEL-28 melanoma.
Take `O=C(NCc1ccccc1)c1ccc2c(c1)NC(=O)[C@@H]1CCCN21`: the growth was 99.6% in the assay on HCT-15 colon; 103% in the assay with HT29 colon; 86.6% in the assay on SNB-75 CNS; 94.6% with SNB-19 CNS; 102% in the assay with U251 CNS; 103% in the assay on PC-3 prostate. Besides, the growth was 101% with SK-MEL-5 melanoma, 93.7% in the assay on UACC-62 melanoma, 91.2% with LOX IMVI melanoma and 103% in the assay on SK-MEL-28 melanoma.
For the compound `COc1ccc2oc(=O)cc(-c3c(C#N)c(N)n4nc(N)c(C#N)c4c3C#N)c2c1`, the growth is 102% in the assay with HCT-15 colon; 90.7% in the assay on HT29 colon; 116% in the assay with SNB-75 CNS; 112% with SNB-19 CNS; 101% in the assay on U251 CNS; 104% in the assay with PC-3 prostate. Moreover, the growth was 99% with SK-MEL-5 melanoma, 107% in the assay on UACC-62 melanoma, 95% in the assay on LOX IMVI melanoma and 107% in the assay with SK-MEL-28 melanoma.
`COc1cc2c(cc1OCCCOc1cc3c(cc1OC)C(=O)N1CC(F)(F)C[C@H]1C=N3)N=C[C@@H]1CC(F)(F)CN1C2=O`: the growth in the assay on HCT-15 colon is 94.4%; in the assay with HT29 colon it was 11.8%; in the assay with SNB-75 CNS, -8.01% (active); in the assay on SNB-19 CNS it was 24.3%; with U251 CNS, 18%; in the assay with PC-3 prostate it was 3.21% (active). Moreover, the growth in the assay on SK-MEL-5 melanoma is -77.3% (active); with UACC-62 melanoma, -71.2% (active); with LOX IMVI melanoma, 16%; in the assay on SK-MEL-28 melanoma, -1.8% (active).
Regarding `CNCc1cccc2c1OCCOCCOCCN(CCN1CCOCC1)S(=O)(=O)c1ccc(cc1)-c1cnc(N)c(n1)C(=O)N2`, the growth with HCT-15 colon is 74.8%; in the assay with HT29 colon, 24.5%; in the assay with SNB-75 CNS, 16.7%; in the assay on SNB-19 CNS it was 76.3%; in the assay on U251 CNS, 53.8%; with PC-3 prostate it was 50.1%. The growth with SK-MEL-5 melanoma was 76.6%; in the assay with UACC-62 melanoma it was 73%; in the assay with LOX IMVI melanoma, 28.4%; with SK-MEL-28 melanoma it was 76.3%.
On to `COc1cc(/C=C/C(=O)c2ccc(NC(=O)CSc3nnc(-c4cc(OC)c(OC)c(OC)c4)n3-c3ccccc3)cc2)cc(OC)c1OC`, for which the growth in the assay with HCT-15 colon is -37.6% (active); in the assay on HT29 colon, 1.25% (active); in the assay on SNB-75 CNS, 45.4%; in the assay with SNB-19 CNS it was 35.8%; in the assay on U251 CNS, -8.68% (active); in the assay on PC-3 prostate, 28%. Moreover, the growth was 17.6% in the assay with SK-MEL-5 melanoma, 20.8% in the assay on UACC-62 melanoma, -52.3% (active) with LOX IMVI melanoma and 33.3% in the assay on SK-MEL-28 melanoma.
For `CCSc1ccc(C2C(Br)C(=O)N2c2cc(OC)c(OC)c(OC)c2)cc1` (stereo not given), the growth in the assay on HCT-15 colon is 15.2%; in the assay on HT29 colon, 2.99% (active); with SNB-75 CNS it was 51.1%; in the assay on SNB-19 CNS it was 33.4%; in the assay on U251 CNS, 12.1%; in the assay on PC-3 prostate, 20%. Also, the growth in the assay on SK-MEL-5 melanoma is -11.3% (active); in the assay with UACC-62 melanoma, 29.6%; with LOX IMVI melanoma, 25.7%; in the assay with SK-MEL-28 melanoma, 56.7%.
`C#Cc1ccccc1NC(=O)c1sc2nc3c(cc2c1N)CCCCCC3`: the growth was 70.2% in the assay on HCT-15 colon; 36.3% in the assay on HT29 colon; 39.2% in the assay with SNB-75 CNS; 76.5% in the assay on SNB-19 CNS; 23.4% with U251 CNS; 77.4% with PC-3 prostate. Moreover, the growth in the assay on SK-MEL-5 melanoma was 89.6%; in the assay with UACC-62 melanoma, 91.8%; with LOX IMVI melanoma, 22.8%; with SK-MEL-28 melanoma, 91.1%.
In the case of `Nn1c(SCC(=O)Nc2ccc(Cl)cc2)nnc1-c1cc(F)c(Cl)cc1Cl`, the growth with HCT-15 colon is 79.3%; in the assay on HT29 colon, 95%; with SNB-75 CNS, 81.2%; with SNB-19 CNS it was 98%; in the assay on U251 CNS, 94.4%; in the assay with PC-3 prostate, 85.7%. The growth in the assay with SK-MEL-5 melanoma is 86.6%; with UACC-62 melanoma, 65.8%; in the assay on LOX IMVI melanoma, 86%; in the assay with SK-MEL-28 melanoma, 98.1%.
As for `CN(CCC#N)C(=O)Nc1ccccc1`, the growth in the assay on HCT-15 colon was 104%; in the assay with HT29 colon, 94.6%; in the assay with SNB-75 CNS it was 99.2%; in the assay with SNB-19 CNS it was 109%; in the assay on U251 CNS, 102%; with PC-3 prostate, 99.5%. Moreover, the growth with SK-MEL-5 melanoma is 110%; with UACC-62 melanoma, 101%; in the assay with LOX IMVI melanoma it was 96.2%; in the assay on SK-MEL-28 melanoma, 112%.
As for `CCC1S/C(=N\N=C(/C)c2ccc[nH]2)N(c2ccccc2)C1=O` (stereo not given), the growth with HCT-15 colon was 96.1%; in the assay with HT29 colon, 87.4%; in the assay on SNB-75 CNS it was 105%; in the assay with SNB-19 CNS, 106%; in the assay on U251 CNS it was 108%; in the assay with PC-3 prostate it was 94.2%. Further, the growth is 79% with SK-MEL-5 melanoma, 101% in the assay on UACC-62 melanoma, 110% with LOX IMVI melanoma and 110% in the assay on SK-MEL-28 melanoma.
